Active and inactive are the calls of the source. Where a call stands in place of a potency, no number is given. Calls come from the whole dose curve; as a rule, active = well fitted activation curve with a large enough effect; inconclusive = small, poorly fitted or top-dose-only effect; inactive = no such curve, though single readings can be large or run the other way.
Potency is the fitted concentration of half-maximal effect.

The test can be described thus: Counterscreen for Identifying a Potential Treatment of Ataxia-Telangiectasia: Hit Validation. The conditions noted are these: cell-free AlphaLISA/AlphaScreen artifact counterscreen, PBS only, no cells; series mostly up to 76.9 µM. The procedure, abridged: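 Cell-free AlphaLISA counterscreen: compounds (up to 76.7 uM final) in PBS with detection mix of anti-pKAP1 and anti-KAP1 antibodies on donor/acceptor beads plus lysis buffer, incubated 6 hr at 25C before AlphaScreen read.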
(In general: Counterscreens check selectivity or assay interference.)
Regarding `CC(=O)Nc1ccc(NC2=C(Cl)C(=O)c3ccccc3C2=O)cc1`, the Potency entry is “inactive”. To `O=C(C[n+]1ccc2c(c1)nnn2-c1ccccc1)c1ccc(Cl)cc1` belongs “inactive”; to `CNC(=S)N/N=C/c1ccc2c(c1)OCCO2`, “inactive”. For the compound `CN(C)S(=O)(=O)c1cccc(C(=O)N=C2N=C3C=CC(Cl)=CN3Cc3ccccc32)c1`, the Potency entry was “inactive”. To `CC(Oc1ccccc1)C(=O)Nc1cccc(NC(=O)c2ccco2)c1` (centres undefined) belongs “inactive”; to `CCOC(=O)C1=C(O)C(=O)N(Cc2ccccc2)C1`, “inactive”; to `CC1=NN(C(C#N)c2ccc([N+](=O)[O-])cc2)C(C)(C)C1` (centres undefined), “inactive”.

In the case of `CC(C)(CN1CCN(c2ccccc2)CC1)NS(=O)(=O)c1ccccc1`, the Potency result was “inactive”. To `O=C(CN1C(=O)c2cccc([N+](=O)[O-])c2C1=O)NCc1ccccc1` belongs “inactive”. The same measure for `CCC(=O)NC1=C(Cl)C(=O)C(NC(=O)CC)=C(Cl)C1=O`: “inactive”. The same measure for `COc1ccc2nc(NCCCNC(=O)c3cc(OC)c(OC)c(OC)c3)c(C#N)cc2c1`: 29.2 µM (active). In the case of `CCCN1C2CCCC1CC(NC(=S)Nc1cccc(C)c1C)C2` (centres undefined), the Potency result is “inactive”. To `COc1cccc(CNCc2ccc(OC)c3ccccc23)c1OC` belongs “inactive”; to `CNC(=S)N(CCO)Cc1cc2cc3c(cc2[nH]c1=O)OCCO3`, “inactive”.

On to `CC(C)(C)NC(=O)c1cccc2c1-c1ccccc1C2=O`, for which the Potency entry was “inactive”. To `O=C(CCC(=O)c1ccc(F)cc1)Nc1cccc(Br)c1` belongs “inactive”. To `C=CCOC(=O)C1=C[C@H](c2coc3ccccc3c2=O)C[C@H](OCc2ccc(CO)cc2)O1` belongs “inactive”. The same measure for `COc1cccc(/C=N/NC(=O)c2cc3cc([N+](=O)[O-])ccc3s2)c1O`: “inactive”; for `Cc1ccc(C(C)C)c(OCCN2CCc3ccccc3C2)c1`: “inactive”. Regarding `COc1ccc(Nc2cc3n(c(=O)n2)CCc2cc(OC)c(OC)cc2-3)cc1`, the Potency entry was “inactive”. Consider `COc1ccc(N2CCN(C(=O)c3cc4cc(Cl)ccc4[nH]3)CC2)cc1`, for which the Potency result was “inactive”. To `CC(=O)Nc1ccc(NC(=O)CSc2nnnn2-c2ccc(F)cc2)cc1` belongs “inactive”. The same measure for `Cc1cccc(C)c1NC(=O)COC(=O)c1cc(=O)c2ccccc2o1`: “inactive”; for `CCC[C@H]1CCCC/C=C\CCCC(=O)OCCN1C(=O)OC(C)(C)C`: “inactive”; for `CC(C)c1ccc(-c2cc(C(=O)N3CCOCC3)c3cc(Br)ccc3n2)cc1`: “inactive”.

As to `Cc1ccc(C)c(-n2c(SCC(=O)NC(C(=O)O)C(C)C)nnc2-c2cccc(Cl)c2)c1` (centres undefined), the Potency entry is “inactive”. To `CCn1nc(C)c(/C=N/NC(=O)Cn2cncn2)c1C` belongs “inactive”; to `CNC(=S)N(CCc1c(C)[nH]c2ccc(Cl)cc12)Cc1cccnc1`, “inactive”; to `COC(=O)N/N=C/c1ccccc1OCCOc1ccc(OC)cc1`, “inactive”. The same measure for `CCn1c2ccccc2c2c3ncc4cccn4c3ccc21`: 41.2 µM (active). The same measure for `CCCc1ccc(S(=O)(=O)Nc2ccc(C)c(NS(C)(=O)=O)c2)cc1`: “inactive”; for `Cc1ccc(NC(=O)NC(=O)N(C(C)C)S(C)(=O)=O)nc1`: “inactive”. In the case of `CSc1nc2ccccc2nc1N(C)S(=O)(=O)c1ccc(C)cc1`, the Potency entry is “inactive”. The same measure for `CNC(=O)/C=C/c1cc(C(=O)c2ccc(Cl)cc2Cl)cn1C`: “inactive”; for `CC(O)[C@H]1CNC(=O)C(=O)N1CC1(c2ccccc2)CC1` (some centres undefined): “inactive”; for `Cn1c(=O)[nH]c(=O)c2[nH]c(N(Cc3ccccc3)Cc3ccccc3)nc21`: “inactive”. Regarding `O=C(OCCc1cc2ccccc2c(=O)o1)c1cccc(Br)c1`, the Potency entry is “inactive”. To `COC(=O)CCc1c(C)c(C(=O)c2cc(OC)c(OC)c(OC)c2)c2ccccn12` belongs “inactive”; to `Cn1cc(S(=O)(=O)Nc2ccc(OC(F)(F)F)cc2)c(=O)n(C)c1=O`, “inactive”.

The record behind these values is PubChem BioAssay AID493185 (National Center for Advancing Translational Sciences (NCATS), 2011).
